Reference: PMC4336329 (PLoS ONE, 2015)
About 14,000 (4.5%) of roughly 310,000 compounds showed an effect of 50% or more. Effects have a minus sign here. What follows is part of a selection rich in strong results, with near analogues and random picks from the rest.

Target: human ether-à-go-go-related gene (hERG) potassium channel (human, UniProt Q12809)
Test: primary screen, population patch clamp on CHO cells stably expressing hERG; higher = less effect of the substance
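Further: peak tail current of the secondary pulse compared with the same well before compound.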

human ether-à-go-go-related gene (hERG) potassium channel, sequence (Q12809 whole entry, looked up): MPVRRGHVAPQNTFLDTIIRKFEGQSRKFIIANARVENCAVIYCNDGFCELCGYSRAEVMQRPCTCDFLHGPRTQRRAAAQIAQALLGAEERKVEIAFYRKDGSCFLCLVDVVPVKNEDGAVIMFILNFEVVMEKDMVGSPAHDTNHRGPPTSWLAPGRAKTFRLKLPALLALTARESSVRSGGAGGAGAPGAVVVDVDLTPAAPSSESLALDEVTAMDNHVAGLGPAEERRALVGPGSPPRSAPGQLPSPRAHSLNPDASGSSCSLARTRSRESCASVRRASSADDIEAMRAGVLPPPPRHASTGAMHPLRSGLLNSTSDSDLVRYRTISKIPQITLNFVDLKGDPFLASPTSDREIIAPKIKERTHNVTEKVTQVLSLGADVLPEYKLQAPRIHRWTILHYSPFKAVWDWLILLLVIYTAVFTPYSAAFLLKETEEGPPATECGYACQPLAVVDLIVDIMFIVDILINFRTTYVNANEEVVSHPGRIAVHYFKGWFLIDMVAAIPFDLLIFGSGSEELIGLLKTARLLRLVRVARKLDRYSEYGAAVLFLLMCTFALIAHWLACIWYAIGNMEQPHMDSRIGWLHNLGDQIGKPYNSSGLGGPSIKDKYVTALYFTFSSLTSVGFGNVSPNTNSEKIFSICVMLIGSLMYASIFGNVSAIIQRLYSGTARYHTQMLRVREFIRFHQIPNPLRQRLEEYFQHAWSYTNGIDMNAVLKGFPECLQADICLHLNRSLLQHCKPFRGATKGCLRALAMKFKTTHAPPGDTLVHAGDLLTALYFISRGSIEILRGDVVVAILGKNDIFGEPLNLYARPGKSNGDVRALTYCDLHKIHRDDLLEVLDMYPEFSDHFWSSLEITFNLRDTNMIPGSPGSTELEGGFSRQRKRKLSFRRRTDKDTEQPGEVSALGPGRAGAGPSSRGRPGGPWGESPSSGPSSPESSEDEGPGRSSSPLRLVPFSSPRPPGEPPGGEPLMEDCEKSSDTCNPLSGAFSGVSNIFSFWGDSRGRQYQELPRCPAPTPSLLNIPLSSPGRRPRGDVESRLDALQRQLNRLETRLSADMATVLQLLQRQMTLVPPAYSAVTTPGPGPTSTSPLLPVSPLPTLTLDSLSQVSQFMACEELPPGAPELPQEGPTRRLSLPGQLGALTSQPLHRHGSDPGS

Compound | hERG current change (%, negative = inhibition) at 10uM
Cc1cccc(OCC(O)CN2CCN(CCN3C(=O)c4cccc5cccc(c45)C3=O)CC2)c1C (stereo not drawn) | -35.7%
CCOc1ccccc1C(=O)Nc1cc(C(=O)NCC(C)C)ccc1Cl | 12%
COc1ccccc1CNC1CCN(Cc2ccccc2)CC1 | -3.89%
COc1ccc(N/C=C/C(=O)c2cc(OC)c(OC)c(OC)c2)cc1 | -8.76%
COc1cccc(CN2CCCC(N3CCc4ccccc4C3)C2)c1O (stereo not drawn) | -17.7%
CC1=Nc2cc(C(=O)N3CCCC3)ccc2Sc2c(C)ccc(C)c21 | -19.5%
COc1cc(C(=O)N2CCC(c3nc(-c4cccnc4)no3)CC2)cc(OC)c1OC | -8.08%
CCn1cnc2cc(NCc3ccncc3)ccc21 | 6.89%
CCOc1ccc(C2c3[nH]c4ccccc4c3CCN2Cc2cn(CC)nc2C)cc1 (stereo not drawn) | -63.6%
Cc1nc2ccc(S(=O)(=O)NCC(=O)NCc3ccc(Cl)cc3)cc2s1 | 17.4%
COc1ccccc1N1CCN(C2CC(=O)N(c3ccc(F)cc3)C2=O)CC1 (stereo not drawn) | 0.313%
Cc1ccc(S(=O)(=O)N(C)C)cc1NC(=O)C(C)N(C)CCOc1ccc(Cl)cc1 (stereo not drawn) | -26.7%
Cc1cc(C)c(CN2CCC(CO)(CCOc3ccccc3)CC2)cc1C | -65.2%
O=C(C[n+]1cccc2ccccc21)c1ccc(NC(=O)c2ccccc2)cc1.[Br-] | 8.45%
Cc1cc(N2CCN(C(=O)c3ccco3)CC2)n2nc(C)nc2n1 | -44%
Cc1ccc(O)c(C(CC(=O)NC(C)C)c2ccccc2)c1 (stereo not drawn) | 6.85%
CCS(=O)(=O)Nc1ccc(C2=NN(S(=O)(=O)c3ccc(F)cc3)C(c3ccco3)C2)cc1 (stereo not drawn) | -38.8%
O=C(Nc1ccc(F)cc1)OC1CN2CCC1CC2 (stereo not drawn) | -27.5%
CCOc1ccccc1NC(=O)CSc1nnnn1Cc1ccccc1 | -40.5%
CCn1nccc1C(=O)Nc1nc2ccccc2n1CCN1CCCCC1 | -39.8%
CC(=O)c1ccc(N2CCN(CC(=O)N(C3CC3)C3CCS(=O)(=O)C3)CC2)c(F)c1 (stereo not drawn) | -12%
C/C(=N\NC(=O)COc1ccccc1[N+](=O)[O-])c1cccs1 | 10.3%
COc1ccc(-c2csc(NC(=O)c3ccccc3NS(=O)(=O)c3ccc(F)c(F)c3)n2)cc1 | 19.3%
O=C1NC(=O)C(CCc2ccncc2)(CCc2ccccn2)C(=O)N1c1ccc(Br)cc1 (stereo not drawn) | -75.6%
COc1ccc(C(CC(=O)O)NC(=O)COc2cc(C)ccc2C)cc1OC (stereo not drawn) | 21.2%
Cc1ccc(C2CC(c3cccs3)=NN2C(=O)CSc2nc(=O)n3ccc(C)cc3n2)cc1 (stereo not drawn) | -46.3%
CCOc1ccc(CN(C)CC(=O)Nc2cc(C)c(C)cc2[N+](=O)[O-])cc1.CN(C)C=O | 9.36%

Compound | hERG current change (%, negative = inhibition) at 10uM
Cc1ccc(CN2CC(C(=O)NCCC3=CCCCC3)CC2=O)cc1 (stereo not drawn) | -19.6%
NC(=O)NC(=O)C(c1ccccc1)N1CCN(S(=O)(=O)c2ccc(Br)s2)CC1 (stereo not drawn) | -52.2%
Cc1ccc(C(=O)N2CCC(C(=O)Nc3cccc([N+](=O)[O-])c3)CC2)cc1 | -80.1%
COc1cccc(CC2(CO)CCN(Cc3cnc(N4CCOCC4)s3)CC2)c1 | -54.7%
O=C(NCCN1C(=O)S/C(=C\c2ccc(Cl)c(Cl)c2)C1=O)c1cnccn1 | 1.98%
O=S(=O)(c1ccc2ccccc2c1)N1CCN(S(=O)(=O)N2CCOCC2)CC1 | -0.31%
CN(C)CCN(Cc1ccccc1)S(=O)(=O)c1ccc(-c2ccc(=O)[nH]n2)s1 | -67.4%
Cc1ccc(-n2cc(CNCCc3ncc(C)[nH]3)c(-c3ccc(F)cc3)n2)cc1 | -47.4%
CCCCCCCC(=O)NNC(=O)c1ccc([N+](=O)[O-])cc1 | -20.6%
O=C(NCc1ccc(F)cc1Cl)C1CCN(S(=O)(=O)N2CCC3(CC2)OCCO3)CC1 | -13.9%
C=CCNc1nc(C2(C)CC3(CC(C)OC3=O)C(=O)O2)cs1 (stereo not drawn) | -4.86%
O=C(NCCc1ccccc1)C(=S)N1CCCCC1 | 9.48%
O=C(c1ccccc1)c1cccc(NC(=O)c2ccc(Br)o2)c1 | -61.1%
Cl.Oc1ccc(CC2CC3CCN2CC3)cc1O (stereo not drawn) | 12.7%
Cc1cc(=O)oc2cc(Oc3ccc(C(N)=O)cc3[N+](=O)[O-])ccc12 | -20.7%
Oc1cccc(C2c3[nH]c4ccccc4c3CCN2Cc2ccoc2)c1 (stereo not drawn) | -29.6%
COCCn1c(SCC(=O)N2CCCc3ccccc32)nc2ccccc2c1=O | -72.6%
O=C(Nc1cc2ccccc2oc1=O)c1ccccc1 | 22.7%
COc1cccc(NC(=O)Cc2csc(NC(=O)Nc3ccccc3OC)n2)c1 | 18.2%
CCOC(Cn1cc(C)c(=O)[nH]c1=O)OCC | -2.39%
Cc1ccc(C(=O)NCC(=O)OCC(=O)c2ccc3c(c2)NC(=O)CO3)cc1C | -5.7%
CCOc1ccccc1NC(=O)NNS(=O)(=O)c1cc(C)ccc1C | 6.71%
CCN(C(=O)COC(=O)c1cc(S(=O)(=O)N2CCOCC2)c(Cl)cc1Cl)C1CCS(=O)(=O)C1 (stereo not drawn) | 9.86%
O=C(NO)c1ccccc1C(F)(F)F | 15.4%
COCCn1c(-c2ccco2)csc1=Nc1cccnc1.Cl | -3.9%
Cc1cc(OCC(=O)Nc2ccncc2)cc(C)c1Cl | 6.51%
COc1ccc(S(=O)(=O)Cc2ccc(C(=O)N3CCN(c4ccccn4)CC3)o2)cc1 | -27.9%
